{"source": "PubChem BioAssay AID1347426", "about": "(Functional Genomics Laboratory (NCATS/FGL), 2020)", "note": "In all, about 31,000 sequences went through this assay and about 1,400 (4.5%) were called active. This excerpt belongs to a sample that is enriched for actives. Values without a mark were called inactive.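 Rule for the calls: active = median seed-adjusted z-score above 1 or below -1; inactive = the rest.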", "data": [{"assay": "Novel Modifiers of Survival Motor Neuron (SMN) Protein: Gene Identification via Genome-wide siRNA Screen;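 note: luminescence tracks full-length SMN protein made from the SMN2 reporter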", "details": "HEK293T SMN2-luciferase reporter, siRNA knockdown, 72 h; actives lie on both sides", "outline": "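HEK293T cells stably carrying an SMN2 promoter/splicing cassette–luciferase reporter were reverse-transfected with 1 pmol siRNA per well (druggable-genome library, 3 siRNAs per gene) and grown 72 h at 37 °C. Luminescence, normalized to negative-control siRNA and log10-transformed, was scored as MAD.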", "values": [{"sequence": "GCAGUUGUCCAGUUACGAATT against RAD50", "median seed-adjusted z-score": 0.266}, {"sequence": "CAGUAGAUGUGGAAAAGGATT against PTK2B", "median seed-adjusted z-score": "1.71 (active)"}, {"sequence": "AGUCCUCGGUGAUGCGUGATT against LMNB2", "median seed-adjusted z-score": -0.15}, {"sequence": "CGUGUUCAGUGGAAUCACATT against NPC1", "median seed-adjusted z-score": -0.195}, {"sequence": "GCCUAAACAGUGACCGAUUTT against BDH1", "median seed-adjusted z-score": -0.0253}, {"sequence": "GAUCUGGUCGAGUUUAAAATT against NAT2", "median seed-adjusted z-score": -0.0495}, {"sequence": "CGUCAAAAGAGCCCAUAAATT against ENPP5", "median seed-adjusted z-score": -0.0499}, {"sequence": "CAGUGAGGUGAAACAAAUATT against DNAJC8", "median seed-adjusted z-score": "-1.62 (active)"}, {"sequence": "GAAGGUUUACAAGGACUUATT against KLK7", "median seed-adjusted z-score": 0}, {"sequence": "GGGAUCAACUUAGAAGAGATT against POU6F1", "median seed-adjusted z-score": 0.978}, {"sequence": "CCGUAUGAAUGUAAGUAUUTT against ZNF441", "median seed-adjusted z-score": 0.578}, {"sequence": "GCACGACGACAAUAUCAUUTT against PEX3", "median seed-adjusted z-score": 0.142}, {"sequence": "CGAAGACUGUCUGAGACAATT against GPR52", "median seed-adjusted z-score": "-1.17 (active)"}, {"sequence": "CCACUGUACUGAGUGACCATT against HECTD3", "median seed-adjusted z-score": 0}, {"sequence": "GGAUGUUUUCGAAACGCAUTT against BRDT", "median seed-adjusted z-score": -0.357}, {"sequence": "GCAUCAUUGAAGGACUAGATT against HEY1", "median seed-adjusted z-score": -0.023}, {"sequence": "GAGGUAAUCUGGGUGCACATT against PARK7", "median seed-adjusted z-score": -0.357}, {"sequence": "GGAUGAUAUGGGACCAUAATT against PTPRZ1", "median seed-adjusted z-score": "1.73 (active)"}, {"sequence": "GGAAGAAAGCGGGACUUUUTT against PPME1", "median seed-adjusted z-score": 0.342}, {"sequence": "GCAACUCCAGCCUAAUUAATT against ZNF792", "median seed-adjusted z-score": 0}, {"sequence": "AGACCAACCCUGGUACUUUTT against SRMS", "median seed-adjusted z-score": "-1.58 (active)"}, {"sequence": "GGAGAUAGAACCUUCCAGATT against HLA-B", "median seed-adjusted z-score": -0.355}, {"sequence": "GAUUUUAGCACUACAACAATT against ZNF664", "median seed-adjusted z-score": "1.08 (active)"}, {"sequence": "GGGUGUAACAUGUGCGGAATT against ZNF217", "median seed-adjusted z-score": -0.872}, {"sequence": "GACCUACUCUAGUGACAGATT against TRERF1", "median seed-adjusted z-score": -0.0952}, {"sequence": "CAUUAAAGGUUUACCCAAUTT against IDH1", "median seed-adjusted z-score": 0.421}, {"sequence": "CAAUGUCCGGAAGCAGUUUTT against ACAD8", "median seed-adjusted z-score": "1.06 (active)"}, {"sequence": "GAAUAUAUCUAAAUCGCAUTT against RORA", "median seed-adjusted z-score": -0.144}, {"sequence": "CCCUCUCACUUGAAGAUCATT against HYAL1", "median seed-adjusted z-score": -0.163}, {"sequence": "GCUACGAGUUUACUAUCUUTT against TNIK", "median seed-adjusted z-score": 0.154}, {"sequence": "CUGCAGAUCUUGUGACAGATT against IMPA2", "median seed-adjusted z-score": 0.0513}, {"sequence": "GAAUGAUGUUGACAUGAGUTT against SSR1", "median seed-adjusted z-score": -0.434}, {"sequence": "CAAAAGACCUGUAAUAAGATT against MAGT1", "median seed-adjusted z-score": -0.0855}, {"sequence": "CAAUGUUUGUCUGGUCAUATT against ZDHHC2", "median seed-adjusted z-score": 0.133}, {"sequence": "GGCUUUGUCAGUUCCCAGATT against SPRR2B", "median seed-adjusted z-score": 0.388}, {"sequence": "AGAAGACUCUGGUAAUGUATT against WHSC1", "median seed-adjusted z-score": "1.17 (active)"}, {"sequence": "CUACCGUAACAACCGAAAATT against SCN10A", "median seed-adjusted z-score": -0.401}, {"sequence": "GUAUGACCUAAAAACCGAATT against MTRR", "median seed-adjusted z-score": -0.381}, {"sequence": "CCAUAACGGUGGAUGAGUATT against MPPED2", "median seed-adjusted z-score": 0.418}, {"sequence": "GACUGAUGCUUUGACUGAATT against NPTX2", "median seed-adjusted z-score": 0.0558}, {"sequence": "CCACGAUGAAGGAACGAGATT against PDE4A", "median seed-adjusted z-score": -0.147}, {"sequence": "AGAACUCACCUCCUGAUUATT against YY1", "median seed-adjusted z-score": "1.94 (active)"}, {"sequence": "GCCUUAAGGAUGAAGAUAATT against FOXR2", "median seed-adjusted z-score": 0.593}, {"sequence": "UGACCACACUUCUCAGCUATT against IL9R", "median seed-adjusted z-score": "-1.33 (active)"}, {"sequence": "GUAUUGCCUUUGUCAAGAATT against SNX19", "median seed-adjusted z-score": 0.67}, {"sequence": "CGGCUGAUGUUCUCGAAUUTT against BRD3", "median seed-adjusted z-score": 0.633}, {"sequence": "CGUAAAACCCAUCAAGUUUTT against B3GALNT1", "median seed-adjusted z-score": 0.128}, {"sequence": "ACCUAGAAGUGAACUGUGATT against GP1BA", "median seed-adjusted z-score": 0.0803}, {"sequence": "CAAGGUCAAGUGCGAGAAATT against MAFB", "median seed-adjusted z-score": 0.674}, {"sequence": "CCGUCAAGGUCGUCAUACATT against NTSR1", "median seed-adjusted z-score": "-1.1 (active)"}, {"sequence": "GAUGAUUACCUGCAGAGCATT against MYD88", "median seed-adjusted z-score": -0.365}, {"sequence": "GCACCAAAGUAUACAACGATT against PRKAR2B", "median seed-adjusted z-score": -0.777}, {"sequence": "GGAUGACAUGUCUAGCAUUTT against NXF1", "median seed-adjusted z-score": "-4.46 (active)"}, {"sequence": "GCAAUGCACUGACGGAUAUTT against EFEMP1", "median seed-adjusted z-score": 0.0157}, {"sequence": "CGGUGACCAUAGUACAACATT against FOXK2", "median seed-adjusted z-score": -0.348}, {"sequence": "GGAGGCUAAUGGUUGCUUUTT against ARPC1B", "median seed-adjusted z-score": 0}, {"sequence": "GGCAGGAAGUCAAACCUAUTT against KLK2", "median seed-adjusted z-score": 0.0716}, {"sequence": "GUUUGUAGGUCGUCAGAAATT against NDUFS6", "median seed-adjusted z-score": -0.0128}, {"sequence": "CGUAUAGUCAAAGCUCAAATT against ZNF24", "median seed-adjusted z-score": 0.388}, {"sequence": "ACUGAAAGCUGAUUAAUUATT against KLK2", "median seed-adjusted z-score": 0.0716}, {"sequence": "CUGCUCUAAUUACACCGUATT against CILP", "median seed-adjusted z-score": 0.0436}, {"sequence": "GCAUCUGUGAGGAUAUUGATT against FBN3", "median seed-adjusted z-score": 0.264}, {"sequence": "CAAGAAUUCCGAUUUCCAATT against GNGT2", "median seed-adjusted z-score": -0.289}, {"sequence": "UGACGUAGGCAUAAACGGATT against PCDH11Y", "median seed-adjusted z-score": 0.186}, {"sequence": "CAGUGUAUCUUCAUAAGAUTT against TAF1L", "median seed-adjusted z-score": 0.289}, {"sequence": "GAUCCAAGCUAAUAUGAGATT against TGM5", "median seed-adjusted z-score": 0.0181}, {"sequence": "GCAUCGUCAAGGAUUGGAATT against ACTR1A", "median seed-adjusted z-score": "1.28 (active)"}, {"sequence": "GGACCAUUGGUGAUGAGAATT against CD36", "median seed-adjusted z-score": -0.000845}, {"sequence": "UGUUCAGCCUUGACUCAAATT against RHOU", "median seed-adjusted z-score": "-1.44 (active)"}]}]}
